Source: PubChem BioAssay
CF NFkB block – inhibitors of cystic fibrosis induced NF-kB; KKLEB NF-kB-GFP reporter, PAF-induced, GFP fluorescence overnight; inhibition, % at 5 µM; 360,000 compounds, 0.86% hits; AID 588850;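 active = at least 50% inhibition at 5 µM, scaled per plate between neutral and stimulator controls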;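 also: PAF is a Pseudomonas aeruginosa culture filtrate used as stimulus; plate controls were PAF-stimulated DMSO wells for no effect and unstimulated DMSO wells for full effect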
Peg3 prom inh – inhibitors of Peg3 promoter; inhibition, % at 20 µM; HeLa PEG-Prom luciferase reporter, luminescence, overnight; 360,000 compounds, 1.7% hits; AID 588405;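 active = inhibition of at least 50% at 20 µM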
ABHD5-PLIN5 inh – blocks binding of human ABHD5 to perilipin-5; Q00G26+Q8WTS1; Split G. princeps luciferase complementation, luminescence, 4 h; 360,000 compounds, 0.78% hits; inhibition, % at 4 µM;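 active = inhibition above the mean inhibition across every tested compound plus 3 SD, cut at about 22% in these data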;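 also: 0% = DMSO only wells and the 100% control is not disclosed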
Target sequence (Q00G26 whole entry, looked up): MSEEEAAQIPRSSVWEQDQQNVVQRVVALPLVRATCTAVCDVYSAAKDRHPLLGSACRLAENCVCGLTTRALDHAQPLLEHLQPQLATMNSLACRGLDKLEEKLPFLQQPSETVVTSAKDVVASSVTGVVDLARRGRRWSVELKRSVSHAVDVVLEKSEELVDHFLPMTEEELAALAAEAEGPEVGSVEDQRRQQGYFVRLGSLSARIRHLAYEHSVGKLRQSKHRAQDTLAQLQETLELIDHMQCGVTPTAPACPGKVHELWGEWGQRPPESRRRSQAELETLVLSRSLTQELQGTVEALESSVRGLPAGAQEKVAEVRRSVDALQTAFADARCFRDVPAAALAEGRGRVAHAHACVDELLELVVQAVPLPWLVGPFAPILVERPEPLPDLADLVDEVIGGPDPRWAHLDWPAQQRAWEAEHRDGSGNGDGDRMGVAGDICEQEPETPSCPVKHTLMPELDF
Target sequence (Q8WTS1 whole entry, looked up): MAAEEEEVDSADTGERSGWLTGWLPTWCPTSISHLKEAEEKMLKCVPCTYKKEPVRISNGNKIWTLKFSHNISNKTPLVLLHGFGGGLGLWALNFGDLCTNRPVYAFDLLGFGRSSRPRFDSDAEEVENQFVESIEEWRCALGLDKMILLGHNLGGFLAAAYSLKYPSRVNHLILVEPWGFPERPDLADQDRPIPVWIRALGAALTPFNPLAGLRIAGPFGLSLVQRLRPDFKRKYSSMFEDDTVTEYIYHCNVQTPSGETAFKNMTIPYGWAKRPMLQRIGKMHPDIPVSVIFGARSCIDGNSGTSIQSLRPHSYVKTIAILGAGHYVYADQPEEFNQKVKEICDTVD
HIF-2a block – inhibitors of HIF-2a. 786-0 RCC cells HIF-2a reporter, luciferase luminescence, overnight. inhibition, % at 18.8 µM. 360,000 compounds, 0.72% hits. AID 624352;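 active = inhibition of the luminescence signal of 40% or more relative to plate controls, in a single-dose primary screen at 18.75 µM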
Mdm2 MdmX PPI – disrupts the human Mdm2-MdmX interaction | O15151+Q00987 | SaOS-2 split-luciferase Mdm2/MdmX complementation, luminescence | inhibition, % at 8 µM | 330,000 compounds, 3% hits | AID 485346;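 active = inhibition of at least 50% at 8 µM in the primary screen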
KKLEB cytotox – reduces viability of KKLEB cystic fibrosis airway cells. 360,000 compounds, 0.36% hits. activity change (cytotoxicity), % at 5 µM. KKLEB CF airway cells viability, ATPlite luminescence, overnight; stronger effect = lower value; cells stimulated with P. aeruginosa culture filtrate. AID 602141;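 active = corrected activity change at or below -50% at 5 µM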
CF NFkB inh conf – confirmation of cystic fibrosis induced NF-kB inhibitors; 1,300 compounds, 64% hits; inhibition, % at 5 µM; shares compounds with CF NFkB block; KKLEB CF airway cells, PAF-induced NF-kB-GFP fluorescence, overnight; in the data active = inhibition above about 40%;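 also: stimulus PAF is a Pseudomonas aeruginosa filtrate and not platelet activating factor; plate controls were DMSO wells with stimulus for no effect and unstimulated DMSO wells for full effect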
* marks the source's active call; other numbers are inactive results; i = inactive; . = not tested or not shown; ! = repeats disagree. Shown are actives, neighbours in structure and some others; about 4.6% of the full set was active somewhere.

SMILES	CF NFkB block	Peg3 prom inh	ABHD5-PLIN5 inh	HIF-2a block	Mdm2 MdmX PPI	KKLEB cytotox	CF NFkB inh conf
CCOc1ccc2nc(SCC(=O)c3ccc(O)cc3O)sc2c1	58.1*	-71.6	-5.6	-63.2	5.8	-0.4	44.9*
CC(OC(=O)c1ccccc1C(=O)N(C)C1CCCCC1)C(=O)NC1(C#N)CCCCC1 (stereo not drawn)	-15.8	-2.2	-7.9	1.0	0.6	6.3	.
Fc1cc(Cl)cc2ccc(-c3ccccc3)nc12	-25.6	-193.4	-2.8	-212.2	.	12.8	.
CCOc1ccc(S(=O)(=O)N2CCC(C(=O)NCc3ccco3)CC2)cc1C	-7.2	15.2	-14.9	5.3	29.2	-5.4	.
CS(=O)CC(O)(c1ccc(F)cc1)C1CC1 (stereo not drawn)	0.8	6.7	-8.5	6.4	.	-1.4	.
CC(C)(C)S(=O)N1Cc2cc(C(=O)NCC(F)(F)F)nc(-c3cccc(-c4cccc(F)c4)c3)c2[C@@H]1CCO (stereo partly drawn)	78.0*	69.3*	-8.2	14.5	.	-10.4	64.8*
COc1cccc(NC(=O)CN(C)C(=O)c2cc(-c3ccco3)nc3ccccc23)c1	11.7	12.4	-1.4	3.2	11.5	-3.2	.
CCOc1ccccc1C(=O)NCC(=O)N1CCN(Cc2ccc3c(c2)OCO3)CC1	74.2*	-0.4	5.2	0.2	-3.3	-14.0	31.3
COc1ccc(N=Cc2cc3c(cc2O)OC(N)=C(C#N)C3c2ccccc2)cc1 (stereo not drawn)	56.3*	19.8	-10.6	38.5	28.5	13.5	84.8*
COc1ccc(CS(=O)c2nc(C)cc(C)c2S(C)(=O)=O)cc1 (stereo not drawn)	-20.0	-11.6	-0.8	2.2	-24.4	-0.2	.
CN(CC(=O)Nc1ccccc1Cl)C(=O)COC(=O)C1=COCCO1	-1.2	-3.4	3.4	2.2	-3.8	12.3	.
COc1cc(CCc2ccccc2)c(C(=O)O)c(O)c1C/C=C(/C)CCC=C(C)C	60.1*	56.9*	-2.4	-1.4	17.6	-19.0	71.3*
CCOC(=O)c1ccc2c(c1)nc(SC/C(O)=C(\C#N)c1nc3ccccc3[nH]1)n2CC	66.3*	5.8	-2.0	-28.7	39.7	-38.5	59.0*
CCNC(=O)C1(C)CCCN(Cc2ccc(-c3ccccc3)o2)C1 (stereo not drawn)	57.8*	-9.7	9.1	-30.3	.	-2.6	63.4*
Oc1ccc(Nc2ncnc3scc(-c4ccccc4)c23)cc1	61.0*	15.4	6.6	24.1	32.9	-15.6	78.0*
O=CN1CCN(C=O)C(O)C1O (stereo not drawn)	-13.2	7.3	9.0	7.7	.	-4.6	.
CCOc1cccc(-c2nnc3sc(C4CCCCC4)nn23)c1	66.1*	-7.2	-7.3	-26.1	46.5	-10.8	84.6*
O=S(=O)(Nc1nc2ccccc2nc1N1CCN(c2ccccc2F)CC1)c1ccc(Cl)cc1	60.8*	49.0	0.4	-2.8	26.1	-46.6	66.2*
OCC1CCCCN1CC(O)COC(c1ccc(F)cc1)c1ccc(F)cc1 (stereo not drawn)	-14.0	-7.3	0.6	-6.2	-35.7	-0.6	.
Nc1cc2c(cc1Br)[nH]c(=O)c1ccccc12	58.2*	-6.5	-1.1	-23.9	.	-13.9	-59.4
O=C(COC(=O)c1ccc2ncsc2c1)Nc1ccc(OC(F)(F)F)cc1	51.7*	-16.4	-2.5	-20.6	-3.6	6.2	16.3
CCOC(=O)Cn1cnc2sc(C(=O)OC)c(C)c2c1=O	9.3	-2.7	-3.7	-21.2	-14.7	-16.1	.
CC(=O)c1sc(NC(=O)CCS(=O)(=O)c2ccc(C)cc2)nc1C	56.5*	10.0	3.9	12.6	39.2	-14.9	38.2
COc1cccc(-c2ccc3ncnc(NCc4cc(C)cs4)c3c2)c1	71.4*	24.2	4.8	12.3	48.5	3.8	78.0*
NNC(=O)CSc1c(-c2ccccc2)c2cc(Cl)ccc2[nH]c1=O	-16.2	14.6	-0.8	13.6	-45.3	-0.1	.
